PubChem BioAssay AID1159580 (chemical genetic matrix, 2015)
In all, about 5,500 compounds went through this assay and about 2,000 (36%) were called active. About 18% were inconclusive and are not listed. Cut-off read from the data, not from the text of the source: active = normalized growth mostly below about 0.91 (no sharp cut-off); inconclusive = no clear call, values can overlap the other calls; inactive = mostly above about 0.92. The list shows a part of the results.

Assay: chemical genetic growth profiling, strain panel (AID 1159580);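 note: tested at 20 µM; growth read once vehicle control cultures reached saturation at 30 °C; 1 = growth at the plate median or of vehicle wells; lower values mean less growth of the strain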
Settings: growth OD
[1] = S. cerevisiae deletion strains, locus YAL013W, strain DEP1, hits give low values
[2] = S. cerevisiae deletion strains, locus YBR229C, strain ROT2, hits give low values
[3] = S. cerevisiae deletion strains, locus YDL101C, strain DUN1, hits give low values
[4] = S. cerevisiae deletion strains, locus YDL134C, strain PPH21, hits give low values
[5] = S. cerevisiae deletion strains, locus YDR150W, strain NUM1, hits give low values
[6] = S. cerevisiae deletion strains, locus YEL061C, strain CIN8, hits give low values
[7] = S. cerevisiae deletion strains, locus YGR078C, strain PAC10, hits give low values
[8] = S. cerevisiae deletion strains, locus YHR030C, strain SLT2, hits give low values
[9] = S. cerevisiae deletion strains, locus YJR043C, strain POL32, hits give low values
[10] = S. cerevisiae deletion strains, locus YJR075W, strain HOC1, hits give low values
[11] = S. cerevisiae deletion strains, locus YKL190W, strain CNB1, hits give low values
[12] = S. cerevisiae deletion strains, locus YLR039C, strain RIC1, hits give low values
[13] = S. cerevisiae deletion strains, locus YLR262C, strain YPT6, hits give low values
[14] = S. cerevisiae deletion strains, locus YMR263W, strain SAP30, hits give low values
[15] = S. cerevisiae deletion strains, locus YMR307W, strain GAS1, hits give low values
[16] = S. cerevisiae deletion strains, locus YNL153C, strain GIM3, hits give low values
[17] = S. cerevisiae deletion strains, locus YNL322C, strain KRE1, hits give low values
[18] = S. cerevisiae deletion strains, locus YPL055C, strain LGE1, hits give low values
[19] = S. cerevisiae deletion strains, locus YPL241C, strain CIN2, hits give low values

Measured: normalized growth

CNC(=O)Oc1cccc2c1OC(C)(C)C2
inactive: [1] 1.01 | S. cerevisiae deletion strains, locus YBR021W, strain FUR4, hits give low values 0.994 | [2] 1 | S. cerevisiae deletion strains, locus YCL029C, strain bik1, hits give low values 1 | S. cerevisiae deletion strains, locus YDL035C, strain GPR1, hits give low values 1.01 | S. cerevisiae deletion strains, locus YDL074C, strain BRE1, hits give low values 1.03 | [3] 1.02 | [4] 0.997 | S. cerevisiae deletion strains, locus YDL185W, strain tfp1, hits give low values 0.978 | S. cerevisiae deletion strains, locus YDL192W, strain arf1, hits give low values 1 | S. cerevisiae deletion strains, locus YDR101C, strain arx1, hits give low values 0.992 | [5] 1.01 | S. cerevisiae deletion strains, locus YDR162C, strain NBP2, hits give low values 1.01 | S. cerevisiae deletion strains, locus YDR318W, strain mcm21, hits give low values 0.995 | S. cerevisiae deletion strains, locus YDR388W, hits give low values 0.996 | S. cerevisiae deletion strains, locus YDR502C, strain sam2, hits give low values 1 | [6] 1 | S. cerevisiae deletion strains, locus YER110C, hits give low values 0.993 | S. cerevisiae deletion strains, locus YER155C, strain BEM2, hits give low values 1.02 | S. cerevisiae deletion strains, locus YER167W, strain BCK2, hits give low values 1.02 | S. cerevisiae deletion strains, locus YGL078C, strain dbp3, hits give low values 0.979 | S. cerevisiae deletion strains, locus YGL086W, strain mad1, hits give low values 0.995 | S. cerevisiae deletion strains, locus YGL248W, strain PDE1, hits give low values 1.01 | [7] 1.01 | S. cerevisiae deletion strains, locus YGR135W, strain pre9, hits give low values 1 | S. cerevisiae deletion strains, locus YGR229C, strain SMI1, hits give low values 1.02 | S. cerevisiae deletion strains, locus YGR252W, strain gcn5, hits give low values 0.99 | [8] 1.01 | S. cerevisiae deletion strains, locus YHR079C, strain IRE1 (second series), hits give low values 0.996 | S. cerevisiae deletion strains, locus YHR094C, strain hxt1, hits give low values 0.994 | S. cerevisiae deletion strains, locus YHR129C, strain ARP1, hits give low values 1.01 | S. cerevisiae deletion strains, locus YHR200W, strain rpn10, hits give low values 1 | S. cerevisiae deletion strains, locus YIL066C, strain RNR3, hits give low values 1.01 | S. cerevisiae deletion strains, locus YIL073C, strain SPO22, hits give low values 1.04 | S. cerevisiae deletion strains, locus YIL125W, strain kgd1, hits give low values 0.987 | S. cerevisiae deletion strains, locus YIR030C, strain dcg1, hits give low values 0.996 | S. cerevisiae deletion strains, locus YJL095W, strain BCK1, hits give low values 1 | S. cerevisiae deletion strains, locus YJL134W, strain LCB3, hits give low values 1 | S. cerevisiae deletion strains, locus YJL168C, strain set2, hits give low values 0.997 | S. cerevisiae deletion strains, locus YJL187C, strain SWE1 (second series), hits give low values 1.01 | [9] 1.01 | [10] 1.01 | S. cerevisiae deletion strains, locus YKL009W, strain mrt4, hits give low values 1.01 | S. cerevisiae deletion strains, locus YKL068W, hits give low values 0.987 | S. cerevisiae deletion strains, locus YKL085W, strain MDH1 (second series), hits give low values 0.978 | S. cerevisiae deletion strains, locus YKL085W, strain MDH1, hits give low values 0.978 | [11] 1.02 | S. cerevisiae deletion strains, locus YKR001C, strain vps1, hits give low values 0.999 | [12] 1.04 | S. cerevisiae deletion strains, locus YLR058C, strain SHM2, hits give low values 1.01 | S. cerevisiae deletion strains, locus YLR102C, strain apc9, hits give low values 1 | [13] 1.06 | S. cerevisiae deletion strains, locus YLR268W, strain sec22, hits give low values 1.01 | S. cerevisiae deletion strains, locus YLR330W, strain CHS5, hits give low values 1 | S. cerevisiae deletion strains, locus YLR342W, strain FKS1 (second series), hits give low values 1.02 | S. cerevisiae deletion strains, locus YLR371W, strain rom2, hits give low values 0.993 | S. cerevisiae deletion strains, locus YLR418C, strain cdc73, hits give low values 0.973 | S. cerevisiae deletion strains, locus YML016C, strain PPZ1, hits give low values 1 | S. cerevisiae deletion strains, locus YML032C, strain rad52, hits give low values 1 | S. cerevisiae deletion strains, locus YML124C, strain tub3, hits give low values 0.999 | S. cerevisiae deletion strains, locus YMR078C, strain ctf18, hits give low values 0.988 | S. cerevisiae deletion strains, locus YMR223W, strain ubp8, hits give low values 0.992 | [14] 0.992 | [15] 1.02 | S. cerevisiae deletion strains, locus YNL067W, strain RPL9B, hits give low values 1.02 | S. cerevisiae deletion strains, locus YNL128W, strain TEP1, hits give low values 1.02 | [16] 1.01 | S. cerevisiae deletion strains, locus YNL233W, strain BNI4, hits give low values 1.02 | S. cerevisiae deletion strains, locus YNL250W, strain rad50, hits give low values 0.967 | S. cerevisiae deletion strains, locus YNL271C, strain bni1, hits give low values 0.977 | S. cerevisiae deletion strains, locus YNL298W, strain CLA4, hits give low values 0.986 | S. cerevisiae deletion strains, locus YNL307C, strain MCK1, hits give low values 0.995 | [17] 1.01 | S. cerevisiae deletion strains, locus YNR052C, strain pop2, hits give low values 1 | S. cerevisiae deletion strains, locus YOL006C, strain TOP1, hits give low values 1.01 | S. cerevisiae deletion strains, locus YOL012C, strain htz1 0.992 | S. cerevisiae deletion strains, locus YOL147C, strain pex11, hits give low values 0.996 | S. cerevisiae deletion strains, locus YOR061W, strain CKA2, hits give low values 1 | S. cerevisiae deletion strains, locus YOR069W, strain VPS5, hits give low values 1.01 | S. cerevisiae deletion strains, locus YOR136W, strain idh2, hits give low values 0.993 | S. cerevisiae deletion strains, locus YOR144C, strain elg1, hits give low values 1 | S. cerevisiae deletion strains, locus YOR184W, strain ser1, hits give low values 1.01 | S. cerevisiae deletion strains, locus YOR316C, strain cot1, hits give low values 0.996 | [18] 1.03 | [19] 1 | S. cerevisiae deletion strains, locus YPR119W, strain clb2, hits give low values 0.993 | S. cerevisiae deletion strains, locus YPR141C, strain kar3, hits give low values 0.973 | S. cerevisiae deletion strains, locus YPR163C, strain tif3, hits give low values 0.987 | S. cerevisiae deletion strains, locus YPR167C, strain met16, hits give low values 0.999 | S. cerevisiae deletion strains, strain wtn01, hits give low values 0.994 | S. cerevisiae strains, strain wild type, hits give low values 1.01

N#Cc1cc(I)c(C#N)c(I)c1
active: [1] 0.765 | [2] 0.771 | [3] 0.72 | [5] 0.782 | [7] 0.693 | S. cerevisiae deletion strains, locus YHR087W, strain rtc3, hits give low values 0.737 | [9] 0.777 | [10] 0.693 | S. cerevisiae deletion strains, locus YLR058C, strain SHM2 (second series), hits give low values 0.733 | S. cerevisiae deletion strains, locus YMR219W, strain ESC1, hits give low values 0.786 | [14] 0.775 | [16] 0.746 | [17] 0.75 | [18] 0.643
inactive: [4] 0.978 | [6] 0.981 | [8] 0.988 | [11] 0.973 | [12] 0.905 | S. cerevisiae deletion strains, locus YLR085C, strain ARP6, hits give low values 0.949 | [13] 0.94 | S. cerevisiae deletion strains, locus YML094W, strain GIM5, hits give low values 0.98 | [15] 0.961 | S. cerevisiae deletion strains, locus YNL298W, strain CLA4 (second series), hits give low values 0.937 | S. cerevisiae deletion strains, locus YNR030W, strain Alg12, hits give low values 0.949 | [19] 0.979 | S. cerevisiae deletion strains, locus YPR135W, strain CTF4, hits give low values 1.01
